Data published in the supplement of paper PMC8728848.
The sample as a whole holds a higher share of the strongest signals than the screen did.

What was measured:
Assay in all cases: glycan array binding signal (z-score within array); higher = stronger binding
Settings in all cases: glycan notation: IUPAC condensed, linker removed
Fuc(a1-2)Gal = target: Fuc(a1-2)Gal
Summary of the method: (§1)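 From the Consortium for Functional Glycomics database, 3228 arrays were curated, keeping only those whose protein sequence was available. Binding is given as a within-array Z-score averaged across arrays sharing a protein sequence and across linkers. Negative Z-scores can be read as non-binding.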

[1] = target: Fuc(a1-2)Gal(b1-3)GalNAc(b1-4)[Neu5Ac(a2-3)]Gal(b1-4)Glc
Summary of the method: as §1

[2] = target: Fuc(a1-2)Gal(b1-3)GlcNAc(b1-3)[Neu5Ac(a2-6)Gal(b1-4)GlcNAc(b1-6)]Gal(b1-4)Glc
Summary of the method: as §1

[3] = target: Fuc(a1-2)[Gal(a1-3)]Gal(b1-3)GlcNAc
Summary of the method: as §1

[4] = target: Fuc(a1-2)[Gal(a1-3)]Gal(b1-4)[Fuc(a1-3)]Glc
Summary of the method: as §1

[5] = target: Fuc(a1-2)[Gal(a1-3)]Gal(b1-4)[Fuc(a1-3)]GlcNAc(b1-3)GalNAc
Summary of the method: as §1

[6] = target: Fuc(a1-3)[Gal(b1-4)]Glc6S
Summary of the method: as §1

[7] = target: Fuc(a1-3)[Gal3S(b1-4)]Glc
Summary of the method: as §1

[8] = target: Gal(a1-3)[Gal(a1-4)]Gal(b1-4)GlcNAc
Summary of the method: as §1

[9] = target: Gal(a1-4)Gal(b1-4)GlcNAc(b1-2)Man(a1-3)[Gal(a1-4)Gal(b1-4)GlcNAc(b1-2)Man(a1-6)]Man(b1-4)GlcNAc(b1-4)GlcNAc
Summary of the method: as §1

Gal(b1-2)Gal = target: Gal(b1-2)Gal
Summary of the method: as §1

[10] = target: Gal(b1-3)GlcNAc(b1-3)Gal(b1-4)GlcNAc(b1-2)Man(a1-3)[Gal(b1-3)GlcNAc(b1-3)Gal(b1-4)GlcNAc(b1-2)Man(a1-6)]Man(b1-4)GlcNAc(b1-4)GlcNAc
Summary of the method: as §1

Gal(b1-4)Glc = target: Gal(b1-4)Glc
Summary of the method: as §1

[11] = target: Gal(b1-4)GlcNAc(b1-2)[Gal(b1-4)GlcNAc(b1-4)]Man(a1-3)[GlcNAc(b1-4)][Gal(b1-4)GlcNAc(b1-2)[Gal(b1-4)GlcNAc(b1-6)]Man(a1-6)]Man(b1-4)GlcNAc(b1-4)GlcNAc
Summary of the method: as §1

[12] = target: Gal(b1-4)GlcNAc(b1-3)Gal(b1-4)GlcNAc(b1-3)Gal(b1-4)GlcNAc(b1-3)Gal(b1-4)GlcNAc(b1-3)Gal(b1-4)GlcNAc(b1-2)[Gal(b1-4)GlcNAc(b1-3)Gal(b1-4)GlcNAc(b1-3)Gal(b1-4)GlcNAc(b1-3)Gal(b1-4)GlcNAc(b1-3)Gal(b1-4)GlcNAc(b1-6)]Man(a1-6)[Gal(b1-4)GlcNAc(b1-3)Gal(b1-4)GlcNAc(b1-3)Gal(b1-4)GlcNAc(b1-3)Gal(b1-4)GlcNAc(b1-3)Gal(b1-4)GlcNAc(b1-2)Man(a1-3)]Man(b1-4)GlcNAc(b1-4)[Fuc(a1-6)]GlcNAc
Summary of the method: as §1

[13] = target: Gal(b1-4)GlcNAc(b1-3)Gal(b1-4)GlcNAc(b1-3)Gal(b1-4)GlcNAc(b1-3)Gal(b1-4)GlcNAc(b1-3)Gal(b1-4)GlcNAc(b1-3)Gal(b1-4)GlcNAc(b1-2)Man(a1-3)[Gal(b1-4)GlcNAc(b1-3)Gal(b1-4)GlcNAc(b1-3)Gal(b1-4)GlcNAc(b1-3)Gal(b1-4)GlcNAc(b1-3)Gal(b1-4)GlcNAc(b1-3)Gal(b1-4)GlcNAc(b1-2)Man(a1-6)]Man(b1-4)GlcNAc(b1-4)GlcNAc
Summary of the method: as §1

Gal3S(b1-4)Glc6S = target: Gal3S(b1-4)Glc6S
Summary of the method: as §1

Gal3S6S(b1-4)GlcNAc = target: Gal3S6S(b1-4)GlcNAc
Summary of the method: as §1

Gal3S6S(b1-4)GlcNAc6S = target: Gal3S6S(b1-4)GlcNAc6S
Summary of the method: as §1

[14] = target: GalNAc(a1-3)GalNAc(b1-3)Gal(a1-4)Gal(b1-4)Glc
Summary of the method: as §1

GalNAc(b1-3)GlcNAc = target: GalNAc(b1-3)GlcNAc
Summary of the method: as §1

GalNAc(b1-4)Gal(b1-4)Glc = target: GalNAc(b1-4)Gal(b1-4)Glc
Summary of the method: as §1

[15] = target: GalNAc(b1-4)GlcNAc(b1-3)GalNAc(b1-4)GlcNAc
Summary of the method: as §1

Glc(a1-6)Glc(a1-6)Glc = target: Glc(a1-6)Glc(a1-6)Glc
Summary of the method: as §1

GlcNAc(b1-3)Fuc = target: GlcNAc(b1-3)Fuc
Summary of the method: as §1

[16] = target: GlcNAc(b1-3)Gal(b1-4)GlcNAc(b1-3)Gal(b1-4)GlcNAc(b1-2)Man(a1-3)[GlcNAc(b1-3)Gal(b1-4)GlcNAc(b1-3)Gal(b1-4)GlcNAc(b1-2)Man(a1-6)]Man(b1-4)GlcNAc(b1-4)[Fuc(a1-6)]GlcNAc
Summary of the method: as §1

[17] = target: GlcNAc(b1-3)Gal(b1-4)GlcNAc(b1-3)Gal(b1-4)GlcNAc(b1-3)Gal(b1-4)GlcNAc(b1-3)Gal(b1-4)GlcNAc(b1-2)Man(a1-3)[GlcNAc(b1-3)Gal(b1-4)GlcNAc(b1-3)Gal(b1-4)GlcNAc(b1-3)Gal(b1-4)GlcNAc(b1-3)Gal(b1-4)GlcNAc(b1-2)Man(a1-6)]Man(b1-4)GlcNAc(b1-4)[Fuc(a1-6)]GlcNAc
Summary of the method: as §1

[18] = target: GlcNAc(b1-3)Gal(b1-4)GlcNAc(b1-6)[GlcNAc(b1-3)]Gal(b1-4)GlcNAc
Summary of the method: as §1

[19] = target: GlcNAc(b1-3)[GlcNAc(b1-6)]GalNAc
Summary of the method: as §1

[20] = target: GlcNAc(b1-4)[GlcNAc(b1-6)]GalNAc
Summary of the method: as §1

[21] = target: GlcNAc6S(b1-3)Gal(b1-4)GlcNAc
Summary of the method: as §1

[22] = target: Kdn(a2-3)Gal(b1-4)[Fuc(a1-3)]GlcNAc
Summary of the method: as §1

[23] = target: Man(a1-3)[Man(a1-6)]Man(a1-6)[Man(a1-3)]Man
Summary of the method: as §1

[24] = target: Neu5Ac(a2-3)Gal(b1-3)GlcNAc6S
Summary of the method: as §1

[25] = target: Neu5Ac(a2-3)Gal(b1-4)GlcNAc(b1-2)[Neu5Ac(a2-3)Gal(b1-4)GlcNAc(b1-6)]Man(a1-6)[Neu5Ac(a2-3)Gal(b1-4)GlcNAc(b1-2)Man(a1-3)][GlcNAc(b1-4)]Man(b1-4)GlcNAc(b1-4)GlcNAc
Summary of the method: as §1

[26] = target: Neu5Ac(a2-3)Gal(b1-4)GlcNAc(b1-3)Gal(b1-4)GlcNAc(b1-6)[Gal(b1-3)]GalNAc
Summary of the method: as §1

[27] = target: Neu5Ac(a2-3)Gal(b1-4)GlcNAc(b1-6)GalNAc
Summary of the method: as §1

[28] = target: Neu5Ac(a2-6)Gal(b1-4)GlcNAc(b1-3)Gal(b1-4)GlcNAc(b1-3)Gal(b1-4)GlcNAc(b1-2)Man(a1-3)[Neu5Ac(a2-6)Gal(b1-4)GlcNAc(b1-3)Gal(b1-4)GlcNAc(b1-3)Gal(b1-4)GlcNAc(b1-2)Man(a1-6)]GalNAc
Summary of the method: as §1

[29] = target: Neu5Ac(a2-6)Gal(b1-4)GlcNAc(b1-3)[Neu5Ac(a2-6)Gal(b1-4)GlcNAc(b1-6)]GalNAc
Summary of the method: as §1

[30] = target: Neu5Ac(a2-8)Neu5Ac(a2-3)[Gal(b1-3)GalNAc(b1-4)]Gal(b1-4)Glc
Summary of the method: as §1

[31] = target: Neu5Ac(a2-8)Neu5Gc(a2-3)Gal(b1-4)GlcNAc
Summary of the method: as §1

B1: PX9961K-bvu-480-28-480 (Bacteroides vulgatus) (protein)
chain: NKIPTTMAFRTVTDVDNAVNGLYDLMSGSGYYGAAMFAYGDMKGDDMQSSEESGVCNTCYMFNHRPNSLNAGSLWGRPFYILREAWNILNAIAEGKIESGDEKKLNALKGETMAVIALCQFDLTRCFGYPYTKDKGASLGAPLIDHLVGTYENPPRSTVAQAYDFIIETLEEAVTLMSEEKNNGRMNKYAARALLARIYLYHDDNRKAFDLADQLIKDADTSGSYALYPHEKYVAAWSVEAKFGSESFFEIANSVDDTPGRDSWGYLLNWYGYQKGFVTQKYAEQMLADPGDVRGHLLEENKYAGKTVWWLYKLRGTDLKTAPLECNNVVLRLSEVYLIAAEAGCKLGGDAAVQGLGYLNEIVKRGNPDNEVTMADYTLDRVLDERSKELVGEGHRFFDLLRNGKTIVRKGGYHLPSVDEEVDWDFYKCVLPIPEDQFIFSPEMEQNPGYPKN
With B1 the “glycan array binding signal (z-score)” value (Fuc(a1-2)Gal) was -0.335, the “glycan array binding signal (z-score)” value [1] was -0.817 and the “glycan array binding signal (z-score)” value [2] was -0.084. The “glycan array binding signal (z-score)” value [3] was -0.605, the “glycan array binding signal (z-score)” value [4] was 0.151 and the “glycan array binding signal (z-score)” value [5] was -0.75. The “glycan array binding signal (z-score)” value [6] was 0.583, the “glycan array binding signal (z-score)” value [7] was 0.709 and the “glycan array binding signal (z-score)” value [8] was 3.09. For the same binder, the “glycan array binding signal (z-score)” value [9] was 1.47, the “glycan array binding signal (z-score)” value (Gal(b1-2)Gal) was 0.817 and the “glycan array binding signal (z-score)” value [10] was 0.157. For the same binder, the “glycan array binding signal (z-score)” value (Gal(b1-4)Glc) was -0.177, the “glycan array binding signal (z-score)” value [11] was 0.328 and the “glycan array binding signal (z-score)” value [12] was 1.61. The “glycan array binding signal (z-score)” value [13] was 1.2, the “glycan array binding signal (z-score)” value (Gal3S(b1-4)Glc6S) was 0.273 and the “glycan array binding signal (z-score)” value (Gal3S6S(b1-4)GlcNAc) was 0.512. The “glycan array binding signal (z-score)” value (Gal3S6S(b1-4)GlcNAc6S) was 1.05, the “glycan array binding signal (z-score)” value [14] was -0.347 and the “glycan array binding signal (z-score)” value (GalNAc(b1-3)GlcNAc) was 0.085. For the same binder, the “glycan array binding signal (z-score)” value (GalNAc(b1-4)Gal(b1-4)Glc) was 0.362, the “glycan array binding signal (z-score)” value [15] was -0.336 and the “glycan array binding signal (z-score)” value (Glc(a1-6)Glc(a1-6)Glc) was -0.638. The “glycan array binding signal (z-score)” value (GlcNAc(b1-3)Fuc) was 1.16, the “glycan array binding signal (z-score)” value [16] was 1.89 and the “glycan array binding signal (z-score)” value [17] was 0.909. For the same binder, the “glycan array binding signal (z-score)” value [18] was 1.77, the “glycan array binding signal (z-score)” value [19] was -0.501 and the “glycan array binding signal (z-score)” value [20] was 0.135. The “glycan array binding signal (z-score)” value [21] was 1.58, the “glycan array binding signal (z-score)” value [22] was -0.426 and the “glycan array binding signal (z-score)” value [23] was 2.06. For the same binder, the “glycan array binding signal (z-score)” value [24] was 0.976, the “glycan array binding signal (z-score)” value [25] was 1.59 and the “glycan array binding signal (z-score)” value [26] was -0.074. For the same binder, the “glycan array binding signal (z-score)” value [27] was -0.742, the “glycan array binding signal (z-score)” value [28] was 1.68 and the “glycan array binding signal (z-score)” value [29] was -0.532. For the same binder, the “glycan array binding signal (z-score)” value [30] was -0.283 and the “glycan array binding signal (z-score)” value [31] was 19.1.
